Values joined by “and” are separate entries in the source; they are usually repeats but may differ in a detail not shown here. Equal entries are not always repeated. Records with an inconclusive call do not appear. A call without a number means that no potency is given here. More than one record can exist for a structure, and the calls need not agree. Active and inactive are the calls of the source. Unless noted, calls follow the shape of the dose curve; as a rule, active = well fitted curve in the direction sought with a large enough effect in the repeat runs; inconclusive = weak or mixed curves; inactive = no such curve, though single readings can be large; an effect the other way counts as inactive or inconclusive.
Tests used:
[1] = qHTS assay to identify small molecule antagonists of the estrogen related receptor (ERR) signaling pathway from Tox21 library - cell viability counter screen (AID 1224834); also: nearly all actives have a fitted effect of over 30% in size; also: potency is read from the fitted curve at half-maximal effect
Procedure, shortened: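 Multiplexed viability counter screen in ERR cells: 17.5 h compound exposure at 37 C, CellTiter-Fluor added, 30 min at 37 C/5% CO2, fluorescence read.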

[2] = molecular target: Luciferin 4-monooxygenase (Photinus pyralis) (UniProt P08659); experiment: qHTS assay to identify small molecule inhibitors of firefly luciferase (AID 1224835); also: nearly all actives have a fitted effect of over 25% in size; also: potency is read from the fitted curve at half-maximal effect
Chain of Luciferin 4-monooxygenase (Photinus pyralis) (P08659 whole entry, looked up): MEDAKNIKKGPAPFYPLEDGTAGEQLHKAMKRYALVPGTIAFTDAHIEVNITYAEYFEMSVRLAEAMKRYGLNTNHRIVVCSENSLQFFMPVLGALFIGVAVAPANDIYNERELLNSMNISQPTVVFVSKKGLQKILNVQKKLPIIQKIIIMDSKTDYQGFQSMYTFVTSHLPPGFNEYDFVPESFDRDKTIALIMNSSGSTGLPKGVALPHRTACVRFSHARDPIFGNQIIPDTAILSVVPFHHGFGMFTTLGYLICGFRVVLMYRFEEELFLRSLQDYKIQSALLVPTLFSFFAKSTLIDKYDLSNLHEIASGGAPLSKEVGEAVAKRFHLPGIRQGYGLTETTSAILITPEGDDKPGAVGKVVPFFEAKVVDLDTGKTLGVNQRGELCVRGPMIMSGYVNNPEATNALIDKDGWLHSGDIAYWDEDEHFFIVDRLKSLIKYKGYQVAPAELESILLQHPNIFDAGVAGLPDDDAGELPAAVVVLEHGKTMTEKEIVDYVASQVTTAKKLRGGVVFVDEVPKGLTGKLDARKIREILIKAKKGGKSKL
Procedure, shortened: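 Quantitative HTS format; KM concentrations of both substrates. Purified P. pyralis FLuc activity quantified from luminescence images.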

[3] = qHTS assay to identify small molecule agonists of the constitutive androstane receptor (CAR) signaling pathway - cell viability counter screen (AID 1224836); also: nearly all actives have a fitted effect of over 45% in size
Procedure, shortened: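 HepG2 cells stably carrying hCAR and a CYP2B6-2.2kb reporter; 15-concentration compounds plus PK11195 (final 0.75 uM), 23 hr at 37 C/5% CO2. Viability read by CellTiter-Fluor fluorescence.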

[4] = molecular target: Nuclear receptor subfamily 1 group I member 3 (Homo sapiens) (UniProt Q14994); experiment: qHTS assay to identify small molecule antagonists of the constitutive androstane receptor (CAR) signaling pathway (AID 1224838);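 also: HepG2 cells stably expressing hCAR with CYP2B6 luciferase reporter stimulated by CITCO; nearly all actives have a fitted effect of over 40% in size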
Chain of Nuclear receptor subfamily 1 group I member 3 (Homo sapiens) (Q14994 whole entry, looked up): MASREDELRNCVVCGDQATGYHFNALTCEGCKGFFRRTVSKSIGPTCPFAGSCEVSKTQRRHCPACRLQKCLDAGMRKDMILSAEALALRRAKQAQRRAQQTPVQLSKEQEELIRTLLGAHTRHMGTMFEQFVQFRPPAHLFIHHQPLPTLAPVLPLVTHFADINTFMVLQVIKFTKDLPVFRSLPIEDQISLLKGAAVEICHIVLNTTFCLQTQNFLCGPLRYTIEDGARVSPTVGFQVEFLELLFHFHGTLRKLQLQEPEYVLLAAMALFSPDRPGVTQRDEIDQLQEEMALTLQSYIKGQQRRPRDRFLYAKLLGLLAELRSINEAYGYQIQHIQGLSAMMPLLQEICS
Procedure, shortened: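 Read-out: ONE-Glo luciferase luminescence after 30 min at room temperature. HepG2-CYP2B6-hCAR double-stable cells, compounds in 15-point titration plus 50 nM CITCO final, 24 h at 37 C/5% CO2.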

[5] = molecular target: Nuclear receptor subfamily 1 group I member 3 (Homo sapiens) (UniProt Q14994); experiment: qHTS assay to identify small molecule agonists of the constitutive androstane receptor (CAR) signaling pathway (AID 1224839); also: nearly all actives have a fitted effect of over 15% in size; also: potency is read from the fitted curve at half-maximal effect;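 as to activation: HepG2 cells stably carrying human CAR and a CYP2B6 luciferase reporter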
Procedure, shortened: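 HepG2 cells stably co-transfected with hCAR and a CYP2B6-2.2kb luciferase reporter; compounds at 15 concentrations with 0.75 uM PK11195 present. After 24 hr at 37 C, luciferase read by ONE-Glo luminescence.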

[6] = qHTS assay to identify small molecule antagonists of the estrogen related receptor signaling pathway with the pleiotropic PPARgamma coactivator (PGC) from Tox21 10K library - cell viability counter screen (AID 1224840; active = well fitted cell-killing curve with a large enough effect in the repeat runs, not every such curve was filed as active; also: nearly all actives have a fitted effect of over 40% in size; also: potency is read from the fitted curve at half-maximal effect)
Procedure, shortened: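 Fluorescence read-out of CellTiter-Fluor viability reagent, added after cells had been exposed to compound in DMSO for 17.5 h at 37 C; 30 min development at 37 C/5% CO2. Cells: PGC/ERR line, 2,000/well.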

[7] = qHTS assay to identify small molecule agonists of the hypoxia (HIF-1) signaling pathway - cell viability counter screen (AID 1224844; calls by dose curve; also: nearly all actives have a fitted effect of over 50% in size)
Procedure, shortened: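 CellTiter-Glo luminescence read-out, 30 min RT, taken in the same wells as the beta-lactamase HRE reporter assay; HRE-bla ME-180 cells, 0.5% dialyzed FBS, 17 hr compound treatment at 37C, 5% CO2.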

[8] = qHTS assay to identify small molecule agonists of H2AX (AID 1224845; active = well fitted activation curve with a large enough effect in the signal ratio in the repeat runs, not every such curve was filed as active; the % refers to the signal ratio)
Procedure, shortened: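 Wild-type CHO-K1 cells plated overnight, then exposed 3 hr at 37C to compounds at 15 concentrations (0.76% DMSO). Lysed, then HTRF anti-pH2AX(S139)-cryptate/anti-H2AX-d2 detection after 24 hr at room temperature; emissions 665 and 620 nm.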

[9] = qHTS assay to identify small molecule agonists of the hypoxia (HIF-1) signaling pathway (AID 1224846; active = well fitted activation curve with a large enough effect in the signal ratio in the repeat runs, not every such curve was filed as active; the % refers to the signal ratio)
Procedure, shortened: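 Beta-lactamase FRET read-out (CCF4-AM substrate) from ME-180 cells carrying an HRE-driven bla reporter, after 17 hrs compound exposure at 37C/5% CO2. Cells were seeded at 2,000 per well in 0.5% dialyzed FBS medium and preincubated 5 hrs.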

[10] = qHTS assay to identify small molecule agonists of H2AX - cell viability counter screen (AID 1224847; calls by dose curve; also: nearly all actives have a fitted effect of over 30% in size; also: potency is read from the fitted curve at half-maximal effect)
Procedure, shortened: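 CHO-K1 cells plated overnight at 37C, then exposed 3 h at 37C to compounds at 15 concentrations (0.76% DMSO final). Viability by CellTiter-Glo luminescence after 30 min at room temperature.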

[11] = qHTS RealTime-Glo MT Cell Viability Assay in HepG2 cells - 24 hour (AID 1224867); also: nearly all actives have a fitted effect of over 50% in size
Procedure, shortened: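 qHTS, HepG2, 600 cells/well, RealTime-Glo (NanoLuc + prosubstrate) added with cells; 5 h preincubation; DMSO compound addition; 37 C; luminescence at 0/8/16/24/32/40 h.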

[12] = A CellTox Green Cytotoxicity Assay to monitor cytotoxicity in HEK293 cells - 0 hour (AID 1224869); also: nearly all actives have a fitted effect of over 50% in size
Procedure, shortened: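 Read-out: fluorescence of a cell-impermeant cyanine dye staining DNA of dead cells, proportional to cytotoxicity. HEK293, 600 cells/well with reagent, compound (23 nL DMSO) added after 5 h; reads at 0, 8, 16, 24, 32, 40 h.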

[13] = molecular target: Thyrotropin receptor (Homo sapiens) (UniProt P16473); experiment: qHTS assay to identify small molecule agonists of the thyroid stimulating hormone receptor (TSHR) signaling pathway (AID 1224843; calls by dose curve; also: nearly all actives have a fitted effect of over 45% in size)
Chain of Thyrotropin receptor (Homo sapiens) (P16473 whole entry, looked up): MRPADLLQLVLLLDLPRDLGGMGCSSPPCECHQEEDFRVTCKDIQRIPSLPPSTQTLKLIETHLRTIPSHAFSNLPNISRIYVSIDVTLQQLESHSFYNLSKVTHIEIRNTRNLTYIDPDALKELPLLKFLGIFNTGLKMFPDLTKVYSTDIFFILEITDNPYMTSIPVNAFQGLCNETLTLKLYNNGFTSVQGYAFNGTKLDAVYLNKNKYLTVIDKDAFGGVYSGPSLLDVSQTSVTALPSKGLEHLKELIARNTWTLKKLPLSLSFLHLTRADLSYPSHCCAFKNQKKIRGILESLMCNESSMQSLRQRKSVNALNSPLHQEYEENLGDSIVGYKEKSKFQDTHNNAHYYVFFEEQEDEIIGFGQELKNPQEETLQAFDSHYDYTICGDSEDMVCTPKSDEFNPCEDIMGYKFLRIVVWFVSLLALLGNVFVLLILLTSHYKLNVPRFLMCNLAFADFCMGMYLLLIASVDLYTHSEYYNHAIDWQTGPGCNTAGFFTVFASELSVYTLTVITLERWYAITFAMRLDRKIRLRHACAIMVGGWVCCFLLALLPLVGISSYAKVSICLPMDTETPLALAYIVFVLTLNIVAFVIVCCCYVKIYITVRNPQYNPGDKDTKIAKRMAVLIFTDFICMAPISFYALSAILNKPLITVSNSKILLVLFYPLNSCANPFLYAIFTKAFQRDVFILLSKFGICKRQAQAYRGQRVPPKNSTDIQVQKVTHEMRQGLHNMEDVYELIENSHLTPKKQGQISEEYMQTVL
Procedure, shortened: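 Using 15 concentrations per compound in triplicate, cAMP production was monitored in TSHR-HEK293 cells after 30 min compound incubation at RT; HTRF reagents followed, with fluorescence intensity recorded after 1 h.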

[14] = qHTS RealTime-Glo MT Cell Viability Assay in HEK293 cells - 32 hour (AID 1224868); also: nearly all actives have a fitted effect of over 50% in size; also: potency is read from the fitted curve at half-maximal effect
Procedure, shortened: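 Assay medium contained NanoLuc luciferase plus cell-permeant prosubstrate, added with HEK293 cells at 600 cells/well. After 5 h at 37 C/5% CO2 compounds were added; plates stayed at 37 C for 40 h with serial luminescence reads.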

[15] = qHTS assay to identify small molecule antagonists of the constitutive androstane receptor (CAR) signaling pathway - cell viability counter screen (AID 1224837); also: nearly all actives have a fitted effect of over 45% in size
Procedure, shortened: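 Read-out: CellTiter-Fluor fluorescence after 23 hr at 37 C/5% CO2. Cells: HepG2 double-stable for hCAR and CYP2B6-2.2kb. Compounds tested at 15 concentrations in the presence of CITCO, final concentration 50 nM.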

[16] = qHTS assay to identify small molecule antagonists of the estrogen related receptor signaling pathway with the pleiotropic PPARgamma coactivator (PGC) from Tox21 10K library (AID 1224841; call rule not given here; also: potency is read from the fitted curve at half-maximal effect)
Procedure, shortened: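 Luminescence read-out (One-Glo luciferase reagent, 30 min at room temperature) from PGC/ERR cells exposed to DMSO-dissolved test compounds for 18 h at 37 C; cells, 2,000 per well, had been preincubated 6 h before compound transfer.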

[17] = qHTS assay to identify small molecule agonists of the estrogen related receptor signaling pathway with the pleiotropic PPARgamma coactivator (PGC) from Tox21 10K library (AID 1224842); also: nearly all actives have a fitted effect of over 15% in size
Procedure, shortened: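 PGC/ERR reporter cells (NTP line) were seeded 2,000 per well, rested 6 h at 37 C/5% CO2, then pin-dosed with compounds in DMSO for 18 h at 37 C; luciferase read by One-Glo luminescence after 30 min at room temperature.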

[18] = qHTS assay to identify small molecule antagonists of the estrogen related receptor (ERR) signaling pathway from Tox21 library (AID 1224848); also: nearly all actives have a fitted effect of over 50% in size; also: potency is read from the fitted curve at half-maximal effect
Procedure, shortened: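 Tox21 10K compounds in DMSO tested for ERR pathway antagonism in NTP's ERR cell line; 18 h, 37 C exposure; ONE-Glo luminescence.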

[19] = qHTS assay to identify small molecule agonists of the estrogen related receptor (ERR) signaling pathway from Tox21 library (AID 1224849; calls by dose curve; also: nearly all actives have a fitted effect of over 15% in size); details: ERR reporter cell line, ONE-Glo luciferase, 18 h; at 92.4 µM (top of the series)
Procedure, shortened: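 Luminescence readout (ONE-Glo, 30 min RT) after 18 h compound exposure at 37 C of NTP-supplied ERR reporter cells; cells were plated 6 h before compound addition by pin tool.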

| SMILES | Potency [1] | Potency [2] | Potency [3] | Potency [4] | Potency [5] | Potency [6] | Potency [7] | Potency [8] | outcome [9] | Potency [10] | Potency [11] | Potency [12] | Potency [13] | Potency [14] | Potency [15] | Potency [16] | Potency [17] | Potency [18] | activity change, positive = activation [19] |
| --- | --- | --- | --- | --- | --- | --- | --- | --- | --- | --- | --- | --- | --- | --- | --- | --- | --- | --- | --- |
| CCOC(=O)C1OC1c1ccccc1 (configuration not stated) | inactive | inactive | inactive | inactive | inactive | inactive | inactive | inactive | inactive | inactive | inactive | inactive |  |  |  |  |  |  |  |
| CC1=C(CC(=O)O)c2cc(F)ccc2/C1=C\c1ccc(S(C)=O)cc1 (configuration not stated) | inactive | inactive | inactive | inactive | 61.1 µM (active) and inactive | inactive | inactive | inactive |  | inactive | inactive | inactive | inactive | inactive |  |  |  |  |  |
| CC(C)(N=C=O)c1cccc(C(C)(C)N=C=O)c1 |  | inactive | inactive | inactive | inactive | inactive | inactive |  | inactive | inactive | inactive | inactive | inactive | inactive | inactive | 48.2 µM (active) and inactive | inactive | 54 µM (active) and inactive | -40.3% (inactive) and 2.13% (inactive) |
| OC[C@@H](O)[C@H](O)[C@H](O)[C@@H](O)CO | inactive | inactive | inactive |  |  | inactive | inactive |  | inactive | inactive | inactive | inactive | inactive | inactive |  | inactive | inactive | inactive |  |
| CC(=O)[C@@]1(O)CC[C@H]2[C@@H]3CCC4=CC(=O)CC[C@]4(C)[C@H]3CC[C@@]21C | inactive | inactive |  |  |  | inactive | inactive | inactive |  | inactive | inactive | inactive | inactive |  |  |  |  |  |  |
| COC(=O)Nc1nc2ccc(Sc3ccccc3)cc2[nH]1 | inactive |  | inactive | inactive | 4.33 µM (active) | inactive | inactive |  |  | inactive | inactive | inactive | inactive | 692 nM (active) and 848 nM (active) | inactive |  |  |  |  |
| CC(C)(CO)COC(=O)C(C)(C)CO | inactive | inactive | inactive | inactive | inactive | inactive | inactive | inactive | inactive | inactive | inactive | inactive | inactive | inactive |  | inactive | inactive | inactive | 2.22% (inactive) and 0.644% (inactive) |
| O=S(=O)(Oc1ccc(Cl)cc1Cl)c1ccccc1 | inactive | 79.6 µM (active) | inactive | inactive | 15.6 µM (active) and 48.6 µM (active) | inactive | inactive | inactive | inactive | 91.4 µM (active) and 50.5 µM (active) | inactive | inactive | inactive | inactive |  | inactive |  | inactive |  |
| O=C1N=C(O)CN1/N=C/c1ccc(-c2ccc([N+](=O)[O-])cc2)o1 | 43.3 µM (active) and 26.6 µM (active) |  |  | inactive | inactive | 48.6 µM (active) and inactive | inactive |  |  | inactive | inactive | inactive | inactive | inactive |  |  |  |  |  |
| O=C(c1cc(O)c(O)c(O)c1)c1ccc(O)c(O)c1O | 54.3 µM (active) and 54.5 µM (active) |  | inactive | inactive | inactive | inactive | inactive |  | inactive | inactive | inactive | inactive |  | inactive | inactive | inactive | inactive | inactive |  |
| OCC1CCCO1 (configuration not stated) | inactive | inactive | inactive | inactive | inactive | inactive | inactive | inactive | inactive | inactive | inactive | inactive |  | inactive |  |  |  |  |  |
| C=CC(=O)OCCCCCCCC(C)C | inactive | inactive | inactive | inactive | inactive | inactive | inactive | inactive | inactive | inactive | inactive | inactive | inactive | inactive |  |  |  |  |  |
| COCC(C)O (configuration not stated) | inactive | inactive | inactive |  |  | inactive | inactive |  | inactive | inactive | inactive | inactive | inactive | inactive |  | inactive | inactive | inactive | -0.602% (inactive) and 6.16% (inactive) |
| O=C1O[C@H](CO)[C@@H](O)[C@H](O)[C@H]1O |  | inactive | inactive | inactive | inactive | inactive | inactive |  | inactive | inactive | inactive | inactive | inactive | inactive |  | inactive | inactive | inactive |  |
| Cc1cc(O)cc(C)c1Cl |  | inactive | inactive |  |  | inactive | inactive | inactive | inactive | inactive | inactive | inactive | inactive | inactive | inactive |  |  |  |  |
| OC[C@@H](O)[C@@H](O)[C@H](O)[C@@H](O)CO |  | inactive | inactive |  |  | inactive | inactive | inactive | inactive | inactive | inactive | inactive | inactive | inactive | inactive | inactive | inactive | inactive |  |
| Cc1ccc(C)c(C)c1 |  | inactive | inactive | inactive | inactive | inactive | inactive |  | inactive | inactive | inactive | inactive | inactive | inactive |  |  |  |  |  |

Source: PubChem BioAssay (Tox21)
